# Compounds with a hit are over-represented: about 18% of the library has one in this group of screens.
# DT40 TDP1 CPT – qHTS for Inhibitors of human tyrosyl-DNA phosphodiesterase 1 (TDP1): qHTS in cells in presence of CPT. chicken DT40 Tdp1-/-;hTDP1 cells + 20 nM CPT, ATP luminescence, 48 h. Potency, µM (highest dose often 46.2 µM), usual class: inhibitors. 12% of 420,000 active. AID 686979, 2013; further: nearly all actives have a fitted effect of over 55% in size
#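 Cell growth measured by CellTiter-Glo luminescence after a minimum 48 h, 37 C compound exposure with 20 nM CPT in Tdp1-knockout DT40 cells stably expressing hTDP1, seeded 400/well; qHTS titration format.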
# TDP1 cell noCPT – qHTS for Inhibitors of human tyrosyl-DNA phosphodiesterase 1 (TDP1): qHTS in cells in absence of CPT. DT40 Tdp1-/- hTDP1 cells, no CPT, ATP luminescence, 48 h. Potency, µM (highest dose often 46.2 µM), actives largely listed as inhibitors. 15% of 420,000 active. AID 686978, 2013; further: nearly all actives have a fitted effect of over 55% in size
#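 Stably hTDP1-transfected Tdp1-null chicken DT40 cells were treated with library compounds minus camptothecin and grown for at least 48 hr at 37 °C, after which cellular ATP was quantified by luminescence.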
# RORg inh – qHTS for inhibitors of ROR gamma transcriptional activity; Nuclear receptor ROR-gamma (Mus musculus), P51450; Drosophila S2 Gal4-RORgamma UAS-luciferase reporter, 20 h; Potency, µM (titrated, usually from 53.6 µM), usual class: inhibitors; 5.4% of 310,000 active; AID 2551, 2010; further: nearly all actives have a fitted effect of over 60% in size
# Target sequence (P51450 whole entry, looked up, the tested form may be a part): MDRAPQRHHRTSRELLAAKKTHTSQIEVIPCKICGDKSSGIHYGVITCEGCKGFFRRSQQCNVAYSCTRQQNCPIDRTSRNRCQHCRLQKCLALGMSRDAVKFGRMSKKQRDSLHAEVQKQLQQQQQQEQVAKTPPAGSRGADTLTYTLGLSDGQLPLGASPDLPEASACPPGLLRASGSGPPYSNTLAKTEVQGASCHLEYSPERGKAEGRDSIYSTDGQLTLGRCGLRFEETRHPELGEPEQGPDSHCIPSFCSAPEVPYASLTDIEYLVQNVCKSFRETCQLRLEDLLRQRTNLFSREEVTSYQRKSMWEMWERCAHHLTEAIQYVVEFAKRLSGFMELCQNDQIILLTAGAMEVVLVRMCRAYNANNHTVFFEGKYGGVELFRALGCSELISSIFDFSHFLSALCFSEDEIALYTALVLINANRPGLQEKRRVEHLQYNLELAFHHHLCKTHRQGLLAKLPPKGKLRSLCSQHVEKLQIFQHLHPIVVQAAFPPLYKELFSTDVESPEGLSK
#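 Schneider cells (Drosophila), stable Gal4 DBD–ROR gamma + UAS-luc; 1 hr cmpd preincubation; Cu2+ induction 700 uM final; 20 hr ambient; luminescence.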
# IL1B secr inh – qHTS for Inhibitors of Inflammasome Signaling: IL-1-beta AlphaLISA Primary Screen. THP-1 LPS/ATP IL-1B secretion, AlphaLISA, 16 h; hits give low values. activity change, % at 57.5 µM. 4.7% of 360,000 active. AID 743279, 2014; in the data active means activity change below about -50%; inconclusive means mostly about -30% to -49%
#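 Secreted IL-1B measured by AlphaLISA bead assay after 16 h compound exposure of THP-1 cells; compounds (final up to 57.5 uM) added 1 h before LPS (250 ng/mL) and ATP (1.25 mM) stimulation; lower signal means less secretion.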
# LDHA inh – qHTS assay for inhibitors of human lactate dehydrogenase; activity change, % (values are at about 110 or 230 µM); L-lactate dehydrogenase A chain (Homo sapiens), P00338; 0.15% of 480,000 active; purified LDHA, NADH/diaphorase-resazurin fluorescence; hits give low values; in the data active means activity change below about -30%; inconclusive means mostly about -25% to -30%
#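 Resorufin fluorescence (ex540/em590), read at 0 and 20 min after diaphorase/resazurin addition, reports the NADH left after a 5 min room-temperature reaction of 2 nM human LDH5 with 0.06 mM NADH and 0.2 mM pyruvate.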
# Gal4-VP16 FLuc – VP16 counterscreen qHTS for inhibitors of ROR gamma transcriptional activity | Drosophila S2 Gal4-VP16 UAS-luciferase, luminescence, 20 h | Potency, µM (titrated, usually from 53.6 µM), usual class: inhibitors | AID 2546, 2010 | 3.5% of 310,000 active;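 further: Gal4-VP16 expression switched on by copper sulfate through the metallothionein promoter; nearly all actives have a fitted effect of over 50% in size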
# A number is an active result; i = inactive; ? = inconclusive; nt = no result given; [ ] = dose if it differs, or a comment. Unless noted, the call rests on the fitted dose curve; in most records, active means well fitted curve in the direction sought with a large enough effect; inconclusive means small, poorly fitted or top-dose-only effect, or another doubt; inactive means no such curve, though single readings can be large; an effect the other way counts as inactive or inconclusive.
SMILES,DT40 TDP1 CPT,TDP1 cell noCPT,RORg inh,IL1B secr inh,LDHA inh,Gal4-VP16 FLuc
CCOC(=O)C1C(c2ccc3c(c2)OCO3)NC(=O)NC1(O)C(F)(F)F (stereo not drawn),9.2µM,13µM,i,i,i,i
CSc1ccc(CNC(=O)Cc2ccc(NC(=O)C3=C(C)OCCS3)cc2)cc1,2.9µM,2.9µM,?,i,i,i
Cc1cc(C)n2nc(SCC(=O)c3cc(C)n(C(C)C)c3C)nc2n1,nt,nt,nt,nt,i,nt
Cc1c(C(=O)OCC(=O)N(C)c2ccccc2)cccc1[N+](=O)[O-],i,i,i,i,i,i
O=C(COC(=O)C1C=CCCC1)c1cccc([N+](=O)[O-])c1 (stereo not drawn),nt,nt,nt,nt,i,nt
C=C(C)COc1ccc(-c2n[nH]c(C)c2-c2ccc(Br)cc2)c(O)c1,18µM,?,3.2µM,-92,i,4.5µM
Cc1ccccc1N=Nc1c(C)[nH]n(C(N)=S)c1=O,1.2µM,1.2µM,0.4µM,i,i,1µM
COc1ccccc1-c1csc(C(C)(O)c2ccccc2)n1 (stereo not drawn),15µM,?,nt,i,i,nt
CN(C)S(=O)(=O)c1ccc(C(=O)Nc2nc(-c3cccs3)cs2)cc1,21µM,?,i,i,i,i
COc1ccc(S(=O)(=O)Nc2ccc3c(c2)CCC3)cc1,?,?,i,-187.2,i,i
O=C(COC(=O)C12CC3CC(CC(Cl)(C3)C1)C2)NC(=O)c1cccc([N+](=O)[O-])c1,nt,nt,nt,nt,i,nt
C/C(=N/O)c1ccc(-n2ccnc2)cc1,nt,nt,nt,nt,i,nt
CCc1ccc(CNC(=O)c2c(C)oc3ncnc(N4CCCCC4)c23)cc1,nt,nt,nt,nt,i,nt
COc1ccc(NC(=O)CN(C)C(=O)c2ccc(-c3ccc(Cl)cc3)o2)cc1,nt,nt,nt,nt,i,nt
O=C(Nc1cccc2ncccc12)C1CCCN(S(=O)(=O)c2ccccc2)C1 (stereo not drawn),nt,nt,nt,nt,i,nt
O=C(CCCN1CCC(O)(c2cccc(C(F)(F)F)c2)CC1)c1ccc(F)cc1,?,?,i,-54,i,i
S=C(NCc1ccco1)NCc1ccco1,?,26µM,nt,i,i,nt
COc1ccc(CNCCC(c2ccc(OC)cc2)c2ccccc2OC)cc1 (stereo not drawn),18µM,6.5µM,i,-83,i,i
C/C=C/c1cccc(-c2nc(C(=O)NC3CCC3)cc3c2[C@H](CCO)N(S(=O)C(C)(C)C)C3)c1 (stereo partly drawn),?,?,nt,i,i,nt
CSc1ccc(NC(=O)Nc2cc(F)ccc2F)cc1,nt,nt,nt,nt,i,nt
CCOc1ccc(S(=O)(=O)Nc2cccc(OC)c2)cc1,?,?,i,i,i,18µM
COc1ccc(C2=NN(C(=O)CSc3ncccn3)C(c3cccc(OC)c3OC)C2)cc1 (stereo not drawn),?,?,i,i,i,i
CCN1C(=O)C(Cc2ccc(OC)cc2OC)c2ccccc21 (stereo not drawn),nt,nt,nt,nt,i,nt
Cc1ccc(CSc2ccc3nnc(-c4cccnc4)n3n2)cc1,21µM,4.1µM,i,i,i,i
Cc1cc(C)cc(NC(=O)CCc2c(C)nc3c4cccnc4nn3c2C)c1,i,18.4µM,nt,nt,i,nt
SMILES,DT40 TDP1 CPT,TDP1 cell noCPT,RORg inh,IL1B secr inh,LDHA inh,Gal4-VP16 FLuc
Cc1[nH]c2c(ccc3ccccc32)c1C1C(CCN)C1(C)C (stereo not drawn),?,23µM,i,?,i,i
Cc1nc(SCC(=O)N2CCOCC2)c2c(C)c(C)sc2n1,i,i,i,i,i,i
CCOc1ccc(C(=O)NC(=S)Nc2ccccc2OC)cc1[N+](=O)[O-],i,i,7.08µM,i,i,?
O=C(C1CCC(Cn2c(=O)c3sccc3n(Cc3ccccc3)c2=O)CC1)N1CCOCC1 (stereo not drawn),?,?,nt,nt,i,nt
CCN(CC)CC1CCN(C(=O)c2cccc(C#N)c2)CC1,nt,nt,nt,nt,i,nt
COc1ccc(NC(=O)c2cc([N+](=O)[O-])ccc2N2CCCC2)cc1,i,i,i,i,i,i
COc1ccc(CC(=O)NCCc2sc(-c3cccc(F)c3)nc2C)cc1,i,?,nt,nt,i,nt
CCCCCCN1C2=NCCN2c2ccccc21,?,?,i,i,i,i
CCOC(=O)c1oc2ccc(OC)cc2c1NC(=O)CN1CCN(C)CC1,i,i,i,i,i,i
COc1cc(OC)c(-c2oc3ccccc3c(=O)c2O)c(OC)c1,8.2µM,7.3µM,nt,i,i,nt
CCCN(CCC)C(=O)Cn1c(SCc2cccc(F)c2)nc2cccnc21,?,?,nt,nt,i,nt
CCOC(=O)N1CCC(N(C(=O)Nc2ccccc2)C(C)CC)CC1 (stereo not drawn),?,?,i,i,i,i
COc1ccc(C(=O)NCCn2cc(SCC(=O)Nc3ccc4c(c3)OCCO4)c3ccccc32)cc1,?,20.6µM,nt,nt,i,nt
Cc1ccc(-c2noc(C3CCCN(C(=O)c4ccc(C(C)(C)C)cc4)C3)n2)o1 (stereo not drawn),?,18.4µM,?,i,i,?
COc1cccc(C(=O)Nc2cccc3ccc(C)nc23)c1,nt,nt,nt,nt,i,nt
O=C(NCCOc1ccccc1)c1cc([N+](=O)[O-])ccc1N1CCOCC1,1.8µM,1.6µM,nt,i,i,nt
O=C(CSc1ncnc2c1nnn2Cc1ccccc1)NC1CCCC1,i,i,i,?,i,i
COc1cccc(C(C)(O)c2nc(-c3cccc(C#N)c3)cs2)c1 (stereo not drawn),18µM,13µM,nt,i,i,nt
O=C(CCS(=O)(=O)c1ccc(Cl)cc1)Nc1nc(-c2ccncc2)cs1,16.4µM,13µM,i,?,i,i
CC1CCCN(C(=O)C(Cc2ccccc2)n2cccc2)C1 (stereo not drawn),15µM,i,i,i,i,i
COc1ccc(S(=O)(=O)N2CCN(CCNC(=O)COc3ccc(C(C)C)cc3)CC2)cc1,nt,nt,nt,nt,i,nt
Clc1cccc(CSc2ncnc3c2ncn3C2CCCCO2)c1 (stereo not drawn),?,16.4µM,nt,i,i,nt
CC(CCc1ccccc1)NC(=O)c1cccnc1Cl (stereo not drawn),nt,nt,nt,nt,i,nt

# Screening data as filed in PubChem BioAssay.
